Bioassay records: PubChem BioAssay, National Center for Advancing Translational Sciences (NCATS)
DT40 TDP1 no CPT = qHTS for Inhibitors of human tyrosyl-DNA phosphodiesterase 1 (TDP1): qHTS in cells in absence of CPT; DT40 Tdp1-/- hTDP1 cells, no CPT, ATP luminescence, 48 h; Potency, µM (series often up to 46.2 µM), inactives show top-dose activity change, negative = growth inhibition, hits mostly inhibitors; actives 15% (n = 420,000); note: nearly all actives have a fitted effect of over 55% in size
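Camptothecin absent (DMSO only). Human TDP1-complemented DT40 knockout cells, 400 cells/well, 37 °C for minimum 48 hr; ATP measured via CellTiter-Glo, 30 min dark incubation, luminescence.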
HT1080-NT tox = kills 2HG-producing HT-1080-NT fibrosarcoma cells | HT-1080-NT fibrosarcoma viability, CellTiter-Glo ATP luminescence, 48 h | Potency, µM (doses to about 46.1 µM), for inactives: top-dose activity, negative = less viability, most hits filed as cytotoxic | actives 1.6% (n = 360,000);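 note: NT is the 2HG producing partner of a matched IDH1 knockdown line; 0% = DMSO-treated cells and -100% = media-only wells without cells; nearly all actives have a fitted effect of over 55% in size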
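Viability of the 2HG-overproducing fibrosarcoma line after 48 hours of compound exposure at 37 degrees C was determined by luminescence with CellTiter-Glo, and concentration-effect curves were then fitted and categorized.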
KB-3-1 cytotox = KB-3-1 parental cell cytotoxicity | AID 1347075 | actives 1.4% (n = 400,000) | KB-3-1 viability, CellTiter-Glo ATP luminescence, 72 h | Potency, µM (top dose mostly 46.1 µM), hits mostly cytotoxic; note: nearly all actives have a fitted effect of over 60% in size
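Multi-concentration cytotoxicity screen in KB-3-1 cells grown in DMEM lacking phenol red with 10% FBS. After 72 h at 37 °C with compound, ATP-dependent luminescence was recorded.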
KB-V1 MDR tox = KB-V1 MDR subline cytotoxicity; KB-V1 MDR cells viability, CellTiter-Glo, 72 h; Potency, µM (doses to about 46.1 µM), hits mostly cytotoxic; actives 3.4% (n = 400,000); note: nearly all actives have a fitted effect of over 60% in size
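KB-V1 MDR subline cells in DMEM (phenol-red free, 10% FBS) exposed to compounds in qHTS concentration series for 72 h at 37 degrees C. Viability read by CellTiter-Glo luminescence; concentration-effect curves fitted after normalization and correction.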
DT40 TDP1 CPT = growth inhibition of DT40 Tdp1-/-;hTDP1 cells with camptothecin (screen for TDP1 inhibitors); actives 12% (n = 420,000); Potency, µM (titrated, usually from 46.2 µM), for inactives: at the highest dose activity change, negative = growth inhibition, usual class: inhibitors; chicken DT40 Tdp1-/-;hTDP1 cells + 20 nM CPT, ATP luminescence, 48 h; note: nearly all actives have a fitted effect of over 55% in size
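Chicken DT40 Tdp1-/- cells stably complemented with human TDP1 were seeded at 400 cells/well in medium containing 20 nM camptothecin, exposed to pin-transferred compounds, and grown at 37 °C for at least 48 hr. Viability was read as ATP luminescence.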
HT1080 IDH1KD tx = kills HT-1080 cells with IDH1 knockdown. HT-1080 IDH1 knockdown viability, ATP luminescence, 48 h. Potency, µM (top dose mostly 46.1 µM), for inactives: top-dose activity, negative = toxicity, usual class: cytotoxic. actives 2% (n = 360,000);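 note: 0% = DMSO wells and -100% = cell-free medium wells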
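IDH1KD HT-1080 cells, 750/well, RPMI + 5% FBS; compound pinned after 2 h settling; 48 h, 37 °C; CellTiter-Glo luminescence; % activity normalised to DMSO and no-cell wells; curves fitted, classed by r2 and efficacy.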
Numbers without * were called inactive; i = inactive; ? = inconclusive; nt = no result shown; ! = not confirmed by another sample; [ ] = dose if it differs, or a comment. A selection: hits, their analogues and other compounds. The true share with any hit is near 19%. Calls come from the whole dose curve; as a rule, active = well fitted curve in the direction sought with a large enough effect; inconclusive = small, poorly fitted or top-dose-only effect, or another doubt; inactive = no such curve, though single readings can be large; an effect the other way counts as inactive or inconclusive. Unless noted, % is set by controls: 0 for no effect and ±100 for the full control effect; potency is the fitted concentration of half-maximal effect.

SMILES | DT40 TDP1 no CPT | HT1080-NT tox | KB-3-1 cytotox | KB-V1 MDR tox | DT40 TDP1 CPT | HT1080 IDH1KD tx
Cc1sc(NC(=S)NC(=O)c2ccco2)c(C(N)=O)c1C | 0% | 3% | i | i | 13% | ?
COC(=O)c1ccccc1NC(=O)c1nn(C)c2c1COc1ccccc1-2 | -2% | nt | nt | nt | -5% | nt
COC(=O)N1CCC2(CC1)CCN(c1ccncc1)CC2 | 16µM* | nt | nt | nt | 7.3µM* | nt
Cn1nc(C(C)(C)C)cc1C(=O)Sc1cccc(Br)c1 | 10µM* | ? | i | i | 3.7µM* | ?
COCCn1c(C)cc(C2=NNC(=Nc3ccc(Cl)cc3Cl)SC2)c1C | ? | -1% | i | i | ? | 10%
CC1CN(C(=O)COC(=O)/C=C/c2ccccc2)CC(C)O1 (centres undefined) | ? | -4% | i | i | -12% | 2%
CCOC(=O)c1ccc(N2C(=O)c3n[nH]c(-c4cccs4)c3C2c2ccc(C)cc2)cc1 (centres undefined) | -2% | nt | i | i | 1% | nt
COc1ccc(CCNC(=O)COc2ccc(C)nc2[N+](=O)[O-])cc1 | -9% | 14% | i | i | -15% | 4%
C[C@@H]1CN([C@@H](C)CO)C(=O)c2cc(N(C)C)ccc2O[C@@H](C)CCCCO[C@@H]1CN(C)S(=O)(=O)c1cccs1 | 16µM* | -7% | i | ? | 18µM* | -12%
C[N+]1(CC2COC3(CCCCC3)O2)CCCC1 (centres undefined) | 1% | 3% | i | i | -2% | 0%
CC(C)NC(=O)NC(=O)CSc1nnc(COc2ccccc2F)n1C(C)C1CC2CCC1C2 (centres undefined) | 10µM* | ? | ? | i | 10µM* | ?
O=S1(=O)CCO[C@H]2Cc3ccccc3[C@H]2N1Cc1ccccc1F | ? | 0% | i | i | 23µM*! | -14%
[O]=[Bi][O][Bi]=[O] | 1% | nt | nt | nt | 0% | nt
O=C(Nc1ccc(S(=O)(=O)NC2=NCCCCC2)cc1)c1ccc(Cl)c([N+](=O)[O-])c1 | 23µM* | ? | i | i | ? | -25%
Cc1ccccc1COC(=O)c1cc([N+](=O)[O-])ccc1N1CCOCC1 | ? | ? | ? | i | ? | ?
COCC1CCCN(Cc2ccc3c(c2)CN(C(=O)c2cnn(C(C)C)c2)CCO3)C1 (centres undefined) | -22% | nt | nt | nt | 13%[9.04 µM] | nt
CCn1c(C)c(C(C)=O)c(N2CCCC2)nc1=S | -1% | 0% | i | i | 0% | 14%
CC(C)Oc1cccc(C(=O)Nc2nnc([C@@H]3C[C@H](O)[C@@H](CO)O3)s2)c1 | -4% | 15% | i | i | 7% | 9%
O=C(/C=C/c1cccc([N+](=O)[O-])c1)Nc1ccc(Cl)cn1 | 2.6µM* | 4% | i | ? | ? | 4%
COc1ccc(C(O)c2nc(-c3cc4ccccc4o3)cs2)cc1 (centres undefined) | ? | 2% | ? | ? | ? | 6%
CC(=O)c1c(N2CCN(Cc3ccccc3)CC2)nc(=S)n(Cc2ccccc2)c1C | 16µM* | -3% | ? | 2.9µM* | 16µM* | -2%
COc1cc2c(cc1OC)C(COc1ccc3c(C)cc(=O)oc3c1)N(C(=O)c1ccc(C)c(C)c1)CC2 (centres undefined) | 16µM* | nt | i | ? | ? | nt
